Luc counter: blocks Kinase-Glo luciferase, a counter-screen artifact; Q27757; Kinase-Glo luciferase, ATP luminescence, 8 min; Potency, µM (titrated, usually from 38.3 µM), for the others: at the top dose activity change, negative = inhibition, most hits filed as inhibitors; 200,000 tested, 0.28% active; AID 1379; note: % is set by controls: 0 for no effect and ±100 for the full control effect; nearly all actives have a fitted effect of over 60% in size
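Recombinant Kinase-Glo luciferase, 10 uM ATP (linear range), luciferin; imidazole pH 7.2 / KCl / MgCl2 / Tween / BSA buffer; 8 min RT; luminescence.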
Rab9 prom act: activates the Rab9 promoter; Huh7 Rab9 promoter-luciferase reporter, luminescence, 24 h; 320,000 tested, 2.8% active; Potency, µM (series often up to 9.22 µM), inactives show at the highest dose activation, negative = inhibition, most hits filed as activators; AID 485297; note: % of control where 0% means no effect; nearly all actives have a fitted effect of over 60% in size
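Cell-based reporter: Huh7 stable for Rab9 promoter-driven luciferase, plated in reduced-serum medium with 10% FBS at 1500 cells/well, compound-treated 24 h at 37 °C, luminescence read after 10 min reagent.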
ELG1 genotoxic: induces genotoxicity in HEK293T cells with luciferase-tagged ELG1 | 330,000 tested, 1.3% active | HEK293T ELG1-luciferase reporter, luminescence, 16 h | Potency, µM (highest dose often 46 µM), for inactives: top-dose activity change, positive = activation, most hits filed as activators; note: % of control where 0% means no effect; nearly all actives have a fitted effect of over 60% in size
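Luminescence read-out: rising ELG1-luciferase signal, reflecting elevated ELG1 protein under genetic stress, flags genotoxic compounds. Cells were treated for 16 hr at 37 °C before ONE-Glo detection.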
FLuc counter: counter-screen for miR-21 project: firefly luciferase inhibitors or activators; AID 588342; 360,000 tested, 6.9% active; purified FLuc, Km substrates, luminescence inhibition; Potency, µM (doses to about 57.5 µM), for inactives: top-dose activity change, negative = inhibition, actives largely listed as inhibitors; P08659;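 note: plate controls were vehicle for no effect and reference inhibitor for full effect; nearly all actives have a fitted effect of over 55% in size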
Target sequence (P08659 whole entry, looked up): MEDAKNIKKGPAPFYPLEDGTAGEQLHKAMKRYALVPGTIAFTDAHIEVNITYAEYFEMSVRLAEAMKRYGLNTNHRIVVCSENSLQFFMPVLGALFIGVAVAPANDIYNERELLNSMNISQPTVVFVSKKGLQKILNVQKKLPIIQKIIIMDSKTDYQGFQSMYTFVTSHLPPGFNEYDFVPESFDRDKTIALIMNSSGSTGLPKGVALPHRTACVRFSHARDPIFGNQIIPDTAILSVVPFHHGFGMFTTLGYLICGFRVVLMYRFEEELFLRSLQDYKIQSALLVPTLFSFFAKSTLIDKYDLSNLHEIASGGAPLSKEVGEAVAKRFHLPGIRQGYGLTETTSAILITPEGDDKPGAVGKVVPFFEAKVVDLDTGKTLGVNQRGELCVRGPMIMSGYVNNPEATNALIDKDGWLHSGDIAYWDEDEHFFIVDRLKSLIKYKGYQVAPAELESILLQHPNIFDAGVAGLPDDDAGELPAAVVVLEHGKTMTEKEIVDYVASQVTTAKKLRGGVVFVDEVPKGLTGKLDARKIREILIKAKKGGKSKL
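Biochemical qHTS of compounds, final roughly 60 µM downward over six points, against 10 nM purified firefly luciferase using Km concentrations of substrates (10 uM D-luciferin, 10 uM ATP) in Tris acetate pH 7.5 buffer; luminescence output.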
SMN2 splice up: enhancers of SMN2 splice variant expression. HEK293 SMN2-luciferase splicing reporter, luminescence, 30-36 h. Potency, µM (top dose mostly 46.1 µM), inactives show at the top dose activity change, positive = activation, actives largely listed as activators. 210,000 tested, 2.8% active; note: % of control where 0% means no effect; nearly all actives have a fitted effect of over 55% in size
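HEK293 cells carry an SMN2 […]–luciferase reporter in which exon 7 inclusion puts luciferase in frame. Cells were plated 10-12 h before compound addition, then incubated 30-36 h at 37C. ONE-Glo luminescence was read; sodium butyrate at 4.5 mM final served as control.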
NPC1 prom act: NPC1 promoter activation. Huh7 NPC1 promoter luciferase reporter, 24 h. Potency, µM (highest dose often 9.22 µM), for inactives: at the highest dose activation, usual class: activators. 320,000 tested, 2.4% active. AID 485313; note: % of control where 0% means no effect; nearly all actives have a fitted effect of over 60% in size
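In 1536-well qHTS, Huh7 cells harboring an NPC1 promoter–luciferase construct received compound for 24 h; activation was quantified by luminescence following luciferase reagent addition.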
The depositor's hits bear a star; ? = inconclusive; . = no result given; [ ] = another dose, or the depositor's remark. This is a sample that favours compounds with a hit; in the whole collection about 7.5% have one here. Calls come from the whole dose curve; as a rule, active = well fitted curve in the direction sought with a large enough effect; inconclusive = small, poorly fitted or top-dose-only effect, or another doubt; inactive = no such curve, though single readings can be large; an effect the other way counts as inactive or inconclusive. Potency is the fitted concentration of half-maximal effect.

SMILES | Luc counter | Rab9 prom act | ELG1 genotoxic | FLuc counter | SMN2 splice up | NPC1 prom act
Cc1ccccc1Nc1oc(-c2ccccc2)nc1-c1ccccc1F | 2.3% | . | . | . | -0.3% | .
CCOc1ccc(-n2nc(CO)c(C(=O)NCc3cccs3)n2)cc1 | . | . | . | 19µM* | -10.4% | .
COc1cc(CNc2ccc3[nH]c(=O)[nH]c3c2)cc(Cl)c1OCc1ccc(F)cc1 | . | . | . | -4.3% | . | .
Cc1ccc2c(=O)cc(CSCC(=O)Nc3nnc(C)s3)[nH]c2c1 | . | . | . | 3.6% | . | .
NS(=O)(=O)c1cccc(NC(=O)c2cccc(-c3ccc(O)cc3)c2)c1 | . | -1.4% | 1.3% | 16.9µM* | . | 1.2%
COc1ccc(CNc2ccc(C)c(C)c2)cc1 | 1.3% | ? | ? | 15.1µM* | 25.3% | ?
Cc1cccc(-c2noc(-c3ccc(Cl)cc3[N+](=O)[O-])n2)c1 | -4.4% | 2.51µM* | ? | 1.51µM* | ? | 0.708µM*
CCN(C(=O)Cc1ccccc1OC)c1nnc(-c2ccncc2)s1 | -1.5% | 2.3% | -1.9% | -18.3% | -28.6% | -0.8%
COc1cccc(/C=N\NC(=O)c2ccc(Cn3cc(Br)c([N+](=O)[O-])n3)o2)c1O | -12.3% | -50.9% | 11.7% | 10.7µM* | . | -33.3%
O=[N+]([O-])c1ccc(NCc2ccccc2)nc1 | 1.4% | 24.2% | ? | 21.3µM* | ? | 28.4%
N=c1cc(C2(O)CCCCC2)n2c(nc3ccccc32)s1 | 8.6% | 0.282µM* | 0.581µM* | 0.675µM* | -10.6% | 0.282µM*
COCCN(C(=O)COC(=O)/C=C/c1ccc2ccccc2n1)c1c(N)n(Cc2ccccc2)c(=O)[nH]c1=O | . | 1.7% | -3.2% | ? | . | -3.9%
COCCn1c(C)cc(C(=O)COC(=O)c2[nH]c(C)c(C(C)=O)c2C)c1C | . | -5.1% | -1.5% | -17.2% | . | -1.7%
Cc1ccc(C(=O)c2oc3ccccc3c2NC(=O)C(C)Oc2ccccc2Cl)cc1 (stereo not given) | . | . | . | -0.4% | 2.0% | .
OCCC1CN(Cc2ccon2)CCN1Cc1ccc(F)c(F)c1 (stereo not given) | 2.9% | -0.7% | 0.8% | -2.1% | . | -0.2%
COc1ccc(OC)c(CC(=O)N2CCc3cc(OC)c(OC)cc3C2)c1 | . | -2.0% | -2.4% | 4.2% | . | 0.8%
Cc1nc(Nc2nc3ccccc3o2)nc(C)c1C | 11.2µM* | ? | ? | 8.49µM* | 5.62µM* | 1µM*
CCOc1ccc(C(=O)Nc2cc(-c3nc4ccccc4[nH]3)ccc2Cl)cc1[N+](=O)[O-] | -5.5% | -6.5% | 8.2% | ? | -32.0% | -0.8%
COc1ccc(OC)c(S(=O)(=O)N/N=C\c2cn(CC(N)=O)c3ccccc23)c1 | . | 1.3% | -5.1% | -1.4% | . | -21.2%
Cc1ccc(C(=O)O/N=C/c2c(C(F)(F)F)nn(C)c2Sc2ccc(Cl)cc2)cc1 | -2.3% | 2.9% | -19.6% | ? | -46.1% | -0.1%
COc1ccc(NC(=O)c2cc(F)c(F)cc2Cl)cc1Cl | . | ? | ? | 13.5µM* | . | ?
Cc1ccc(-n2nc(CO)c(C(=O)NCc3cccs3)n2)cc1 | . | . | . | -7.4% | -21.4% | .
CCOC(=O)Cc1csc(N/N=C/c2ccc(C(F)(F)F)cc2)n1 | 4.8% | 1.9% | 3.0% | 0.6% | -21.7% | -4.9%
COc1ccc(CC(=O)Nc2cccc(-c3nnc(-c4cccc(C)c4)o3)c2)cc1OC | 1.5% | -15.4% | -41.4% | ? | -125.9% | 0.5%
CC1([N+](=O)[O-])COC2(OC1)C(=O)Nc1ccccc12 (stereo not given) | . | 2.1% | -4.9% | -0.6% | . | 0.5%
SMILES | Luc counter | Rab9 prom act | ELG1 genotoxic | FLuc counter | SMN2 splice up | NPC1 prom act
O=C(N/N=C/c1ccc(Cl)c([N+](=O)[O-])c1)c1cc(-c2ccccc2)nc2ccccc12 | 8.5% | 1.0% | 26.5% | ? | -33.8% | -5.6%
CCOc1ccc2nc(NS(C)(=O)=O)sc2c1 | -1.5% | 1.4% | ? | 16.9µM* | 14.1µM* | 6.9%
O=C1NCCN/C1=C\C(=O)c1ccc(Br)cc1 | . | 1.26µM* | 10.3µM* | 9.53µM* | . | 1.26µM*
COc1ccc(C(=O)Oc2ccc(/C=N/Nc3ccc(Cl)c(C(=O)O)c3)cc2OC)cc1 | . | ? | 9.7% | ? | . | ?
COc1ccc(CNc2nc3ccccc3n2C)c(O)c1 | . | 3.16µM* | ? | 8.49µM* | . | 2.51µM*
O=C(N/N=C/c1ccc(Cl)cc1Cl)c1cccc(N2CCCC2=O)c1 | . | 6.8% | 0.4% | 6.75µM* | . | 12.6%
COC(=O)[C@]1(Cc2ccccc2)N[C@H](CN(C)C(=O)Nc2ccc(OC)cc2)[C@@H]2C(=O)N(Cc3ccccc3)C(=O)[C@@H]21 | . | . | -7.3% | . | . | .
O=c1[nH]c2ccc(NCc3ccc(F)cc3)cc2[nH]1 | . | 14.5% | -5.8% | 16.9µM* | . | 13.6%
O=C(Nc1nncs1)C1COc2ccccc2O1 (stereo not given) | -5.1% | 2.7% | 14.8% | ? | ? | 18.5%
O=C(Nc1ccc(Cl)cc1)N1CCOC12CCC1(CC2)OCCO1 | -1.1% | 16.0% | -0.9% | 16.9µM* | 8.1% | 3.1%
Cc1ccc(NC(=O)NCc2ccc3[nH]c(C)cc3c2)cc1 | -2.0% | 12.6% | 3.6% | ? | 22.4µM* | 13.8%
CN(C)c1ccc(N=Cc2nc(-c3ccccc3)oc2O)cc1 | -3.1% | 28.7% | 10.3% | ? | -2.6% | ?
COCCCNC(=O)c1ccc(Cn2c(SCc3ccc(F)cc3)nc3cccnc32)cc1 | . | . | . | 3.38µM* | . | .
CCSc1nc2ccccc2[nH]1 | -1.6% | -9.2% | -7.4% | -7.7% | 14.7% | 6.5%
Cc1cccc(N2CCN(C(=O)CCCOc3ccccc3)CC2)c1C | 0.6% | 2.51µM* | 2.59µM* | 7.57µM* | 15.8µM* | 3.16µM*
C/C(=N\OCc1ccc(C#N)cc1)c1ccccc1 | -11.9% | 3.16µM* | 18.3µM* | 10.7µM* | 15.8µM* | ?
Nc1[nH]c(=O)[nH]c(=O)c1N=Nc1ccc(C(=O)O)cc1 | . | -4.4% | -0.4% | -3.6% | . | -2.4%
O=C(CSc1nc(O)c(Cc2ccccc2)c(=O)[nH]1)Nc1nnc(SCc2ccccc2)s1 | . | 10.8% | 1.6% | 10.7µM* | . | -5.0%
COC(=O)c1c(-c2ccccc2)csc1NC(=O)c1ccco1 | -3.8% | ? | 2.31µM* | 5.36µM* | -0.6% | 2.82µM*
CC(C)Oc1ccc(C(=O)Nc2ccc(NC(=O)c3ccco3)c(Cl)c2)cc1 | -3.2% | ? | 2.0% | 0.536µM* | -9.8% | ?
O=C(c1ccc(Cl)s1)N1CCN(c2ccccc2)CC1 | -0.8% | 1.7% | -0.3% | 0.9% | 12.5% | 4.2%
CCS(=O)(=O)n1nc(-c2ccc(Cl)cc2)nc1SCc1ccccc1 | -1.2% | ? | 16.8% | 15.1µM* | 14.1µM* | 28.8%
CCCOC(=O)c1ccc(NC(=O)c2ccoc2C)cc1 | ? | 1.58µM* | 15.3% | 9.53µM* | ? | 3.16µM*
Cc1cccc(C(=O)N2CCCC(N3CCN(Cc4ccc5c(c4)OCO5)CC3)C2)n1 (stereo not given) | . | 6.6% | 0.6% | -0.1% | . | -2.4%
NC(=S)N/N=C/c1c[nH]c2ccc(OCc3ccccc3)cc12 | . | 0.4% | -6.6% | 21.3µM* | . | -2.1%

Assay outcomes as filed in PubChem BioAssay.
